Shn3 inh set2: Schnurri-3 reporter inhibition in Clone20 osteoblasts; Clone20 osteoblast Shn3 3'UTR firefly luciferase, 24 h; 0.52% of 360,000 active; inhibition, % at 12.5 µM;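 active = mean inhibition of at least 75% with every replicate also reaching 75%; inconclusive = mean inhibition at least 75% but some replicate below; inactive = mean inhibition below 75%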;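 also: 0% = median of neutral control wells and 100% = pilot-screen positive control compound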
EBV LMP1 NFkB: inhibitors of Epstein-Barr LMP1-induced NF-kappaB reporter. inhibition, % at 12.5 µM. LMP1-induced NF-kappaB luciferase reporter cells, luminescence. AID 504558. 0.69% of 350,000 active; in the data active = inhibition above about 41%; inconclusive = no clear call, values can overlap the other calls;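 also: 0% = neutral control wells and 100% = reference inhibitor control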
TRPM1 prom inh: inhibitors of MITF-driven TRPM1 promoter in melanoma cells; SK-MEL-5 TRPM1 promoter luciferase, 24 h; inhibition, % at 12.5 µM; 0.83% of 330,000 active;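 active = mean inhibition across replicates of 60% or more, whatever share of single replicates reaches that level; inconclusive = some that reach 60%, reason not given; inactive = mean inhibition across replicates below 60%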
PAX8 inh HTS: PAX8 transcriptional activity inhibition | RMG-I TPO-luciferase reporter, SteadyGlo, 24 h | inhibition, % at 12.6 µM | 1.2% of 360,000 active;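 active = mean replicate inhibition at least 60% with every replicate also reaching 60%; inconclusive = only one of the two criteria is met; inactive = mean below 60% and not all replicates reaching 60%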;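 also: luciferase light reporting Pax8 driven TPO promoter activity; plate controls were median of neutral control wells for no effect and mitoxantrone controls for full effect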
aSyn UTR inh: MLPCN primary screen, SNCA 5' untranslated region; alpha-synuclein 5'UTR reporter, inhibitor activity; inhibition, % (tested at 7.5 µM); 0.82% of 300,000 active; in the data active = inhibition above about 60%; inconclusive = no clear call, values can overlap the other calls;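 also: H4 neuroglioblastoma cells stably carrying SNCA 5'UTR luciferase fusion; 0% = DMSO wells and 100% = positive control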
* marks the source's active call; other numbers are inactive results; ? = inconclusive; . = no result shown. Shown are actives, neighbours in structure and some others; about 2.1% of the full set was active somewhere.

SMILES | Shn3 inh set2 | EBV LMP1 NFkB | TRPM1 prom inh | PAX8 inh HTS | aSyn UTR inh
O=C(N/N=C\c1ccc([N+](=O)[O-])o1)C1COc2ccccc2O1 (configuration not stated) | 1 | 2 | 75* | 23 | -54
CC[C@]12c3[nH]c4cc(CCC(=O)N(C)C)ccc4c3CCN1C(=O)[C@@H](CC(=O)NCCN1CCOCC1)C[C@@H]2C(=O)N1CCN(C(=O)c2ccco2)CC1 | -7 | -1 | -5 | -12 | .
CC1(C)N=C(N)N=C(N)N1c1ccc(Oc2ccc(Cl)cc2)c(Cl)c1 | 46 | 23 | 29 | 60* | 85*
CC(C)CNS(=O)(=O)c1ccc(CCC(=O)O)cc1 | -13 | -9 | -4 | . | 6
COc1ccc(NC(=O)c2ccccc2NC(=O)c2ccco2)cc1 | -14 | -11 | -7 | -6 | -18
O=C(Cn1ncc(N2CCOCC2)c(Cl)c1=O)c1ccc(Cl)cc1 | 0 | -16 | -22 | -22 | -105
Cc1c(C)n(C(=O)CSc2nncn2C)c2ccccc12 | -3 | 4 | 4 | . | 3
CC1C/C(=C\c2cccnc2)C(=O)/C(=C/c2cccnc2)C1 (configuration not stated) | 71 | 92* | 97* | . | .
NC(=S)NC1CCS(=O)(=O)C1 (configuration not stated) | 4 | -1 | -3 | 8 | 5
O=C(C[C@H]1C[C@H](C(=O)N2CCCCC2)[C@@]2(CCc3ccccc3)c3[nH]c4ccc(Cl)cc4c3CCN2C1=O)NCCc1ccccn1 | 33 | 20 | 52 | . | .
COc1ccc(/C=C2\SC(=O)N(CCCC(=O)Nc3ccc(C(=O)O)cc3)C2=O)cc1 | 74 | 50* | . | 57 | .
C[C@@H]1CCCCO[C@H](CN(C)Cc2ccccc2)[C@@H](C)CN([C@@H](C)CO)C(=O)c2cc(NS(=O)(=O)c3ccccc3)ccc2O1 | . | . | . | -5 | .
C[C@@H]1CN([C@@H](C)CO)C(=O)Cc2cc(NC(=O)CCCCCC(=O)Nc3ccccc3N)ccc2O[C@@H]1CN(C)Cc1ccc(C(F)(F)F)cc1 | . | . | . | 90* | .
COC(=O)[C@]12CCCCC=C1N(CCc1ccc(OC)c(OC)c1)C(=O)[C@H](CC(=O)NCC13CC4CC(CC(C4)C1)C3)C2 | . | . | . | 19 | .
CCOC(=O)c1sc(NC(=O)c2cccc(S(=O)(=O)N3c4ccccc4CC3C)c2)cc1C (configuration not stated) | 32 | -17 | 6 | 4 | 80*
O=C1C=C(c2ccccc2)C[C@H](c2cccs2)[C@H]1n1nnc([N+](=O)[O-])n1 | 35 | -91 | -3 | 76* | 88*
COc1ccc(-n2c(C)cc(C3=NNC(=NC4CC4)SC3)c2C)cc1 | 37 | -3 | -27 | -52 | .
O=C(NC(c1ccc(Cl)cc1)c1cc(Cl)c2cccnc2c1O)c1cccnc1 (configuration not stated) | 81 | ? | 41 | -9 | 98*
COc1cccc(S(=O)(=O)N2CC[C@H]3[C@@H](CO)N(C)c4ccc(C#Cc5ccc(F)cc5)cc4[C@H]32)c1 | . | . | . | 85* | .
COc1ccc(C(=O)CCN2CCc3cc(OC)c(OC)cc3C2)cc1 | 5 | 3 | 3 | 71* | 1
COc1cc(/C=C2\CCC/C(=C\c3ccc(O)c(OC)c3)C2=O)ccc1O | 14 | -9 | 13 | 35 | -394
CCC(C)N1CCN(C(=O)C2CCN(S(=O)(=O)c3c(C)noc3/C=C/c3ccco3)CC2)CC1 (configuration not stated) | -14 | -2 | 36 | 70* | 3
Cc1cccc2c1-c1sc(C(=O)NCCCN3CCCC(C)C3)cc1CO2 (configuration not stated) | -4 | -4 | 7 | 21 | 69*
CCCCCC(=O)N1C[C@H](n2cc(-c3ccc(F)cc3)nn2)[C@@H](O)C[C@@H]1c1ccc(Cl)cc1 | 17 | -3 | . | 82* | .
Cc1cc(OC(=O)N2CCCCC2)cc(C)c1Cl | -3 | -28 | 0 | . | 5
SMILES | Shn3 inh set2 | EBV LMP1 NFkB | TRPM1 prom inh | PAX8 inh HTS | aSyn UTR inh
O=C(C[n+]1cccc(CNC(=O)c2ccc(OC(F)F)cc2)c1)Nc1ccc(SC(F)F)cc1 | -5 | 4 | 10 | 67* | -42
O=C(O)CC1(CC(=O)NCc2csc(-c3cccs3)n2)CCCCC1 | 3 | 0 | 1 | -11 | -6
Cc1ccsc1/C=N/NC(=O)c1ccc2c(c1)OCCO2 | -20 | 59* | 3 | -8 | 17
COCCn1c(SCC(=O)NCc2ccc3c(c2)OCO3)nnc1C(C)C | -4 | -1 | 0 | 12 | 0
O=c1cc(-c2ccc(F)cc2F)[nH]c2ccccc12 | . | . | . | . | 24
O=[N+]([O-])c1ccccc1CN1CCN(S(=O)(=O)Cc2ccccc2)CC1 | 21 | -16 | 18 | 8 | -15
Cc1cc(C(=O)N2CCN(c3ccc(C(F)(F)F)cn3)CC2)c(C)o1 | 18 | 13 | 7 | 11 | 7
COc1ccc(NC(=O)Nc2ccc3nccnc3c2)cc1 | -95 | -12 | -97 | . | -122
COC1=C(N)C(=O)c2nc(-c3nc(C(=O)O)c(C)c(-c4ccc(OC)c(OC)c4O)c3N)ccc2C1=O | 114* | . | . | . | .
Nc1ccc(-c2nc3c(Cl)cc(N)cc3[nH]2)cc1 | 68 | 13 | 76* | . | 85*
COc1ccc(-c2ccc3c(c2)[C@H]2[C@H](CCN2S(=O)(=O)c2ccc(OC)cc2)[C@H](CO)N3C)cc1 | . | . | . | 95* | .
COc1ccc(C(=O)Nc2ccccc2-c2nnn(CC(N)=O)n2)cc1 | -12 | 12 | -9 | 6 | .
O=C(COC(=O)COc1cccc(F)c1)Nc1nc2ccccc2s1 | -19 | -2 | -3 | -17 | .
O=[N+]([O-])c1ccc(Sc2ccncn2)c([N+](=O)[O-])c1 | 58 | 26 | . | 105* | .
CCSc1ncc(Cl)c(C(=O)Nc2ccc(S(=O)(=O)Nc3ncccn3)cc2)n1 | -13 | 2 | 7 | -9 | 5
COc1cc(C(C[N+](=O)[O-])c2c(N)n(C)c(=O)n(C)c2=O)ccc1O (configuration not stated) | -2 | 9 | 6 | 25 | -15
CCN(CC)c1ccc(C(=O)OCC(=O)Nc2sccc2C#N)cc1 | -80 | -39 | -43 | -78 | -176
CCCCNC(=S)N=Nc1c(O)n(Cc2ccccc2)c2ccccc12 | 15 | 17 | -2 | -5 | 4
Cc1cccc(/C=C/c2onc(C)c2S(=O)(=O)N2CCC(C(=O)NC(C)(C)C)CC2)c1 | -3 | -3 | -6 | 6 | 12
C[C@@H]1CCCCO[C@@H](CN(C)S(=O)(=O)c2ccc(Cl)cc2)[C@H](C)CN([C@H](C)CO)C(=O)c2cc(NS(=O)(=O)c3ccc(Cl)cc3)ccc2O1 | . | . | . | 90* | .
Oc1ccc(/C=N/Nc2cc(N3CCCC3)nc(N3CCCC3)n2)cc1 | 9 | -1 | 9 | . | 4
CCc1cc(C(=O)OCC(=O)NCCc2ccccc2)sc1C | -26 | -11 | . | 17 | .
O=C(O)CSc1nnc(Nc2ccccc2)n1-c1ccccc1 | 7 | 7 | -10 | 3 | -4
C[C@@H]1CN([C@H](C)CO)C(=O)Cc2cc(NS(=O)(=O)c3ccc(Cl)cc3)ccc2O[C@@H]1CN(C)Cc1ccc(Oc2ccccc2)cc1 | . | . | . | 5 | .
COc1ccc(-c2[nH]ncc2-c2ccc3c(c2)OCCO3)c(O)c1 | 11 | 64* | 4 | . | 36
CC(=O)/C=C/c1ccccc1O | -5 | 52* | 8 | 10 | -25
CC1(C)Cc2nc3sc4c(N(CCO)CCO)ncnc4c3cc2CO1 | -10 | -4 | -15 | . | -16

Screening data deposited in PubChem by Broad Institute.
